Hits are enriched below; roughly 4.5% of the tested compounds scored in any of these assays.
DAX1 inh-1 – inhibitors of human orphan nuclear receptor DAX1 (NR0B1); P51843; 340,000 compounds, 0.99% hits; HEK293 Gal4-DAX1 luciferase reporter, luminescence; inhibition, % at 6.75 µM;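 active means inhibition above the mean over all tested compounds plus 3 SD, cut at about 4.2% in these data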;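 further: 0% = DAX1-transfected cells with DMSO and 100% = empty-vector control cells with DMSO; inhibition shows as a rise in luminescence from relieved DAX1 repression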
hgDAF-12 ag – agonists of H. glycines DAF-12 nuclear receptor | HEK293 GAL4-hgDAF12 UAS-luciferase reporter, agonist luminescence; normalized to butyrate control | activation, % at 6.8 µM | 370,000 compounds, 1.8% hits | AID 687014;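 active means activation above a cutoff set at the mean of all screened compounds plus 3 SD, cut at about 10% in these data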;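 further: 0% = DMSO wells and 100% = sodium butyrate wells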
FXN GAA850 act – activators of GAA850 frataxin (FXN) promoter; HEK293 lucGAA850 FXN promoter luciferase reporter, 24 h; percent of 10 µM SAHA response; activation, % at 6 µM; 360,000 compounds, 0.56% hits;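 active means activation above the average of all compounds screened plus 3 SD, cutoff fixed separately per campaign, cut at about 7.5% in these data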;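 further: 0% = DMSO wells and 100% = 10 µM SAHA wells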
ssDAF-12 act – activates DAF-12 receptor from parasite S. stercoralis; HEK293 ssDAF-12/GRIP1 lit1-tk-luc reporter, luminescence; % of 3 µM dafachronic acid response; activation, % at 6.8 µM; 370,000 compounds, 1% hits;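 active means activation above the mean over all tested compounds plus 3 SD, cut at about 0.9% in these data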;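 further: 0% = DMSO-only wells and 100% = 3 µM delta7-dafachronic acid wells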
DAX1 inh-2 – blocks DAX1 repression of SF-1 activated StAR promoter; 370,000 compounds, 1.1% hits; inhibition, % at 6.8 µM; HEK293T StAR-luciferase reporter, SF-1/DAX-1 repression relief;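 active means inhibition above the mean over all tested compounds plus 3 SD, cut at about 3.6% in these data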;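 further: 0% = DAX-1 cells with DMSO and 100% = cells lacking DAX-1 with DMSO; higher inhibition means more luminescence from relief of DAX-1 repression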
hcDAF12 agonist – activates DAF-12 receptor from parasite H. contortus. HEK293 hcDAF-12 lit1-tk-luc reporter, luminescence; 0% DMSO, 100% Δ7-dafachronic acid. activation, % at 6.8 µM. 370,000 compounds, 1.4% hits. AID 652067;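 active means activation above the mean of all tested compounds plus 3 SD, cut at about 5.5% in these data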;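 further: 100% = response to 3 µM Δ7-dafachronic acid high control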
hgDAF12 ag – hgDAF-12 agonism, confirmation assay; shares compounds with hgDAF-12 ag; HEK293 GAL4-hgDAF12 luciferase reporter, agonist mode; percent of butyrate response; activation, % at 6.8 µM; 3,300 compounds, 80% hits; AID 743050;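 active means mean activation over triplicate wells above the hit cutoff derived from the earlier primary screen, cut at about 11% in these data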;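 further: 0% = DMSO low control and 100% = 2 mM sodium butyrate high control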
LXRb DAF12 ctr – LXR-beta agonism as DAF-12 counter-screen; shares compounds with hgDAF-12 ag; HEK293 Gal4-LXR luciferase reporter, 24 h; activation, % at 6.8 µM; 3,300 tested, under 10 active;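 active means mean activation of the triplicate above a set limit carried over from the primary screen, none filed active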
Target sequence (P55055 whole entry, looked up, the tested form may be a part): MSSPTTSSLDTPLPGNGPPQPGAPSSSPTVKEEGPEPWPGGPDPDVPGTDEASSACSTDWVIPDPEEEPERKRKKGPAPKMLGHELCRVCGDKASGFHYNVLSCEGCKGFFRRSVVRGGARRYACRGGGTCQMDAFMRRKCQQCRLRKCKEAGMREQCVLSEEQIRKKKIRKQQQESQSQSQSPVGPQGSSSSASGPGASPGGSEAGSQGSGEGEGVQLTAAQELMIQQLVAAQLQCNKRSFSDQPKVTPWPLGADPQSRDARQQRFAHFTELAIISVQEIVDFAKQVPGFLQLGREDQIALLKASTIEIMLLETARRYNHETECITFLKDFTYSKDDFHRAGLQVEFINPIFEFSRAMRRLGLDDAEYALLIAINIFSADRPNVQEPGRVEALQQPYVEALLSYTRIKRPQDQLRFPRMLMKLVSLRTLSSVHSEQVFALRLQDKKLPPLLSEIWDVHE
* marks the source's active call; other numbers are inactive results; · = no result given.

SMILES | DAX1 inh-1 | hgDAF-12 ag | FXN GAA850 act | ssDAF-12 act | DAX1 inh-2 | hcDAF12 agonist | hgDAF12 ag | LXRb DAF12 ctr
C/C(=N\NC(=O)c1ccc(O)cc1)c1ccc2c(c1)Nc1ccccc1S2 | -1.6 | 7.7 | 3.0 | -1.4 | 0.2 | -2.8 | · | ·
O=C(Nc1cccc(Cl)c1)Nc1nnc([C@@H]2C[C@H](O)[C@@H](CO)O2)s1 | · | 16.0* | 2.7 | -0.5 | 2.5 | 1.8 | 9.9 | 0.2
COc1ccc(-c2oc3ccc(-c4cc(OC)c(OC)c(OC)c4)cc3c2-c2ccc(OC)cc2)cc1 | · | -0.1 | · | -0.9 | 0.5 | -1.8 | · | ·
CCc1cc2c(nc1CC)CCCN2S(=O)(=O)c1ccccc1 | · | -0.8 | · | -0.9 | 1.5 | -2.7 | · | ·
O=C(/C=C/c1ccc(-c2ccccc2)cc1)NC1=NCCS1 | · | 17.6* | · | -0.4 | · | 3.6 | 13.5* | 0.4
COc1ccc2oc(=O)c(C(=O)Nc3cccc(C(C)=O)c3)cc2c1 | -0.2 | 7.0 | 1.5 | -0.6 | 0.0 | -0.1 | · | ·
COc1ccccc1Cc1c(-c2cccc(Cl)c2)nc2ccc(C)cn12 | · | 14.9* | · | -0.4 | 2.9 | 2.3 | 4.5 | 0.2
CCCCCCCCN1C(=O)[C@@H](CC(=O)N2CCSCC2)C[C@@]2(C(=O)OC)C1=C[C@H](C(C)C)O[C@@H]2C1CC1 | · | -1.3 | · | -0.9 | 0.4 | -0.2 | · | ·
CCSc1ccc(-c2cc(NC=O)c3ncc(-c4cccc(C(=O)NCCN(C)C)c4)n3c2)cc1 | · | 2.4 | -1.6 | -1.3 | -0.8 | -2.0 | · | ·
CCCCCCn1cc(CN2CC(N3CCN(Cc4ccccc4F)CC3)CS2(=O)=O)nn1 (configuration not stated) | · | 2.0 | · | -1.9 | -1.6 | -1.5 | · | ·
Clc1ccc2nc(CSCc3ccccc3)cn2c1 | 2.1 | 18.9* | 5.0 | 0.9* | 4.0* | 2.4 | 14.2* | 0.8
COc1ccccc1NS(=O)(=O)c1ccc(C)c(C(=O)N2CCN(c3ccc(O)cc3)CC2)c1 | 0.0 | -2.9 | -2.0 | -1.6 | -4.0 | 0.9 | · | ·
COc1cc(/C=N/NC(=O)c2ccccn2)cc2c1OCO2 | 3.4 | 14.5* | 4.5 | -0.2 | 1.6 | 2.7 | 7.2 | 0.2
Cc1ccc(-c2cc(-c3nnc(SCC(=O)Nc4nccs4)n3N)[nH]n2)cc1 | · | 13.3* | · | -0.5 | 2.2 | 3.5 | 10.4* | 0.5
C/C(CC(=O)Nc1ccc(Cl)cc1C(F)(F)F)=N\NC(=O)c1ccccn1 | -0.1 | 15.4* | 4.9 | -0.1 | 2.3 | 3.7 | 6.5 | 0.2
CCOC(=O)C1CCN(C(=O)CN2C(=O)CSc3ccc(S(=O)(=O)N4CCOCC4)cc32)CC1 | 0.6 | -1.4 | 0.7 | -0.9 | -0.3 | -1.0 | · | ·
O=C(NC(=S)NCc1cccnc1)c1cc2ccccc2o1 | -0.3 | 3.7 | 3.5 | -1.3 | -0.7 | -0.5 | · | ·
Cc1ccc(NC(=O)c2ccccc2)cc1 | 1.9 | 13.7* | 4.1 | 0.5 | 1.6 | 2.7 | 16.6* | 0.8
CN1/C(=C\C(=O)c2cccnc2)C(C)(C)c2ccccc21 | -1.4 | -2.6 | 2.8 | -1.5 | -0.1 | -2.1 | · | ·
C[C@@H]1ON(C)[C@H]2C[C@H]3c4[nH]c5c(-c6cc(Cl)cc(Cl)c6)cccc5c4CCN3C(=O)[C@@H]12 | · | 1.9 | · | -1.2 | 2.5 | 0.0 | · | ·
Cc1ccccc1NC(=O)[C@H]1CC(=O)O[C@@H]1c1ccccc1 | · | 1.9 | · | -1.6 | 0.3 | -1.4 | · | ·
N#Cc1c(NC(=O)c2ccccc2)sc2c1CCC2 | -0.7 | 16.1* | 0.2 | 0.6 | -0.2 | 5.7* | 22.8* | 0.6
O=C(NCCN1C(=O)C2C3C=CC(C3)C2C1=O)Nc1ccc(Br)cc1 (configuration not stated) | 4.0 | 13.3* | 5.2 | 0.1 | 2.6 | 2.8 | 10.8* | 0.5
COc1cc(C(N)=O)ccc1OCc1ccccc1 | 0.5 | 6.0 | 1.3 | -0.8 | 0.8 | 2.8 | · | ·
Cc1nc(NC(=O)/C=C/c2ccc(F)cc2)sc1C(=O)N(C)C | -0.5 | -0.9 | 1.2 | -1.7 | 0.6 | -0.2 | · | ·
CCOC(=O)N/N=C/c1cn(CCCOc2ccc(C)cc2)c2ccccc12 | -2.0 | 17.1* | 3.4 | -1.0 | -0.5 | -2.6 | 5.0 | 0.3
